# The full list was thinned out, with the strongest signals kept by preference.
# B1: CBM40 CPF071 (Clostridium perfringens) (protein)
# chain: MAHHHHHHVGTGSNDDDDKSPDPMLSSLGEYKDINLESSNASNITYDLEKYKNLDEGTIVVRFNSKDSKIQSLLGISNSKTKNGYFNFYVTNSRVGFELRNQKNEGNTQNGTENLVHMYKDVALNDGDNTVALKIEKNKGYKLFLNGKMIKEVKDTNTKFLNNIENLDSAFIGKTNRYGQSNEYNFKGNIGFMNIYNEPLGDDYLLSKTGETK
# Tests used:
# Assay in all cases: glycan array binding signal (z-score within array); higher = stronger binding
# Details in all cases: glycan notation: IUPAC condensed, linker removed
# Fuc(a1-2)Gal(b1-3)GlcNAc = molecular target: Fuc(a1-2)Gal(b1-3)GlcNAc
# How it was run: (§1)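 The binding signal is a Z-score computed within each array. Data were drawn from 3228 arrays in the Consortium for Functional Glycomics database, restricted to those with a known protein sequence. Scores were averaged over arrays of the same protein sequence at different concentrations or buffers, and over linkers, and negative values can be taken as non-binding.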
# Fuc(a1-2)Gal(b1-4)Glc = molecular target: Fuc(a1-2)Gal(b1-4)Glc
# How it was run: as §1
# Fuc(a1-2)Gal(b1-4)GlcNAc = molecular target: Fuc(a1-2)Gal(b1-4)GlcNAc
# How it was run: as §1
# [1] = molecular target: Fuc(a1-2)Gal(b1-4)GlcNAc(b1-2)Man(a1-3)[Fuc(a1-2)Gal(b1-4)GlcNAc(b1-2)Man(a1-6)]Man(b1-4)GlcNAc(b1-4)GlcNAc
# How it was run: as §1
# [2] = molecular target: Fuc(a1-2)Gal(b1-4)GlcNAc(b1-3)Gal(b1-4)GlcNAc
# How it was run: as §1
# [3] = molecular target: Fuc(a1-2)Gal(b1-4)GlcNAc(b1-3)[Fuc(a1-3)[Gal(b1-4)]GlcNAc(b1-6)]Gal(b1-4)Glc
# How it was run: as §1
# [4] = molecular target: Fuc(a1-2)Gal(b1-4)[Fuc(a1-3)]GlcNAc
# How it was run: as §1
# [5] = molecular target: Fuc(a1-2)Gal(b1-4)[Fuc(a1-3)]GlcNAc(b1-3)Gal(b1-4)[Fuc(a1-3)]GlcNAc(b1-3)Gal(b1-4)[Fuc(a1-3)]GlcNAc
# How it was run: as §1
# [6] = molecular target: Fuc(a1-2)[Gal(a1-3)]Gal(b1-4)[Fuc(a1-3)]Glc
# How it was run: as §1
# [7] = molecular target: Fuc(a1-2)[Gal(a1-3)]Gal(b1-4)[Fuc(a1-3)]GlcNAc
# How it was run: as §1
# [8] = molecular target: Fuc(a1-2)[GalNAc(a1-3)]Gal(b1-3)GlcNAc(b1-6)GalNAc
# How it was run: as §1
# [9] = molecular target: Fuc(a1-2)[GalNAc(a1-3)]Gal(b1-4)GlcNAc
# How it was run: as §1
# [10] = molecular target: Fuc(a1-2)[GalNAc(a1-3)]Gal(b1-4)GlcNAc(b1-2)Man(a1-3)[Fuc(a1-2)[GalNAc(a1-3)]Gal(b1-4)GlcNAc(b1-2)Man(a1-6)]Man(b1-4)GlcNAc(b1-4)GlcNAc
# How it was run: as §1
# [11] = molecular target: Fuc(a1-3)[Gal(b1-4)]GlcNAc(b1-2)Man(a1-3)[Fuc(a1-3)[Gal(b1-4)]GlcNAc(b1-2)Man(a1-6)]Man(b1-4)GlcNAc(b1-4)[Fuc(a1-6)]GlcNAc
# How it was run: as §1
# [12] = molecular target: Gal(a1-3)Gal(b1-3)GlcNAc(b1-2)Man
# How it was run: as §1
# [13] = molecular target: Gal(b1-3)GlcNAc(a1-3)Gal(b1-4)GlcNAc
# How it was run: as §1
# Gal(b1-3)GlcNAc(b1-2)Man = molecular target: Gal(b1-3)GlcNAc(b1-2)Man
# How it was run: as §1
# [14] = molecular target: Gal(b1-3)[Neu5Ac(a2-6)]GlcNAc(b1-4)Gal(b1-4)Glc
# How it was run: as §1
# [15] = molecular target: Gal(b1-4)GlcNAc(b1-3)GalNAc
# How it was run: as §1
# Gal3S6S(b1-4)GlcNAc = molecular target: Gal3S6S(b1-4)GlcNAc
# How it was run: as §1
# Gal6S(b1-3)GlcNAc = molecular target: Gal6S(b1-3)GlcNAc
# How it was run: as §1
# Gal6S(b1-4)Glc = molecular target: Gal6S(b1-4)Glc
# How it was run: as §1
# GalNAc(b1-3)GalNAc = molecular target: GalNAc(b1-3)GalNAc
# How it was run: as §1
# Glc(b1-4)Glc = molecular target: Glc(b1-4)Glc
# How it was run: as §1
# GlcA(b1-3)GlcNAc = molecular target: GlcA(b1-3)GlcNAc
# How it was run: as §1
# [16] = molecular target: GlcNAc(a1-4)Gal(b1-3)GlcNAc
# How it was run: as §1
# [17] = molecular target: GlcNAc(b1-3)Gal(b1-4)GlcNAc(b1-3)Gal(b1-4)GlcNAc(b1-2)Man(a1-3)[GlcNAc(b1-3)Gal(b1-4)GlcNAc(b1-3)Gal(b1-4)GlcNAc(b1-2)Man(a1-6)]Man(b1-4)GlcNAc(b1-4)[Fuc(a1-6)]GlcNAc
# How it was run: as §1
# [18] = molecular target: GlcNAc(b1-3)Gal(b1-4)GlcNAc(b1-3)Gal(b1-4)GlcNAc(b1-3)Gal(b1-4)GlcNAc(b1-3)Gal(b1-4)GlcNAc(b1-2)Man(a1-3)[GlcNAc(b1-3)Gal(b1-4)GlcNAc(b1-3)Gal(b1-4)GlcNAc(b1-3)Gal(b1-4)GlcNAc(b1-3)Gal(b1-4)GlcNAc(b1-2)Man(a1-6)]Man(b1-4)GlcNAc(b1-4)[Fuc(a1-6)]GlcNAc
# How it was run: as §1
# Kdn(a2-3)Gal(b1-3)GlcNAc = molecular target: Kdn(a2-3)Gal(b1-3)GlcNAc
# How it was run: as §1
# [19] = molecular target: Neu5Ac(a2-3)Gal(b1-3)GalNAc
# How it was run: as §1
# [20] = molecular target: Neu5Ac(a2-3)Gal(b1-3)GalNAc(b1-4)[Neu5Ac(a2-8)Neu5Ac(a2-3)]Gal(b1-4)Glc
# How it was run: as §1
# [21] = molecular target: Neu5Ac(a2-3)Gal(b1-3)GlcNAc
# How it was run: as §1
# [22] = molecular target: Neu5Ac(a2-3)Gal(b1-3)GlcNAc(b1-2)[Neu5Ac(a2-3)Gal(b1-3)GlcNAc(b1-4)]Man(a1-6)[Neu5Ac(a2-3)Gal(b1-3)GlcNAc(b1-2)Man(a1-3)]Man(b1-4)GlcNAc(b1-4)GlcNAc
# How it was run: as §1
# [23] = molecular target: Neu5Ac(a2-3)Gal(b1-3)GlcNAc(b1-3)Gal(b1-4)GlcNAc
# How it was run: as §1
# [24] = molecular target: Neu5Ac(a2-3)Gal(b1-3)[Fuc(a1-4)]GlcNAc
# How it was run: as §1
# [25] = molecular target: Neu5Ac(a2-3)Gal(b1-3)[Fuc(a1-4)]GlcNAc(b1-3)Gal(b1-3)[Fuc(a1-4)]GlcNAc
# How it was run: as §1
# [26] = molecular target: Neu5Ac(a2-3)Gal(b1-3)[Fuc(a1-4)]GlcNAc(b1-3)Gal(b1-4)[Fuc(a1-3)]GlcNAc
# How it was run: as §1
# [27] = molecular target: Neu5Ac(a2-3)Gal(b1-3)]Neu5Ac(a2-3)Gal(b1-4)]GlcNAc
# How it was run: as §1
# [28] = molecular target: Neu5Ac(a2-3)Gal(b1-4)GlcNAc(b1-2)Man(a1-3)[Neu5Ac(a2-3)Gal(b1-4)GlcNAc(b1-2)Man(a1-6)]Man(b1-4)GlcNAc(b1-4)GlcNAc
# How it was run: as §1
# [29] = molecular target: Neu5Ac(a2-3)Gal(b1-4)GlcNAc(b1-3)Gal(b1-4)GlcNAc
# How it was run: as §1
# [30] = molecular target: Neu5Ac(a2-3)Gal(b1-4)GlcNAc6S
# How it was run: as §1
# [31] = molecular target: Neu5Ac(a2-3)Gal(b1-4)[Fuc(a1-3)]GlcNAc(b1-3)Gal
# How it was run: as §1
# [32] = molecular target: Neu5Ac(a2-3)Gal6S(b1-4)GlcNAc
# How it was run: as §1
# [33] = molecular target: Neu5Ac(a2-3)Gal6S(b1-4)[Fuc(a1-3)]GlcNAc
# How it was run: as §1
# [34] = molecular target: Neu5Ac(a2-3)GalNAc(b1-4)GlcNAc
# How it was run: as §1
# [35] = molecular target: Neu5Ac(a2-6)Gal(b1-4)GlcNAc(b1-3)Gal(b1-4)GlcNAc(b1-6)[Gal(b1-3)]GalNAc
# How it was run: as §1
# [36] = molecular target: Neu5Ac(a2-6)Gal(b1-4)GlcNAc(b1-6)[Gal(b1-3)GlcNAc(b1-3)]Gal(b1-4)Glc
# How it was run: as §1
# Neu5Ac(a2-8)Neu5Ac = molecular target: Neu5Ac(a2-8)Neu5Ac
# How it was run: as §1
# [37] = molecular target: Neu5Ac(a2-8)Neu5Ac(a2-3)Gal(b1-3)GalNAc(b1-4)[Neu5Ac(a2-3)]Gal(b1-4)Glc
# How it was run: as §1
# [38] = molecular target: Neu5Ac(a2-8)Neu5Ac(a2-8)Neu5Ac
# How it was run: as §1
# [39] = molecular target: Neu5Ac(a2-8)Neu5Ac(a2-8)Neu5Ac(a2-8)Neu5Ac(a2-3)[GalNAc(b1-4)]Gal(b1-4)Glc
# How it was run: as §1
# [40] = molecular target: Neu5Gc(a2-3)Gal(b1-4)GlcNAc(b1-3)Gal(b1-4)GlcNAc(b1-2)Man(a1-3)[Neu5Gc(a2-3)Gal(b1-4)GlcNAc(b1-3)Gal(b1-4)GlcNAc(b1-2)Man(a1-6)]Man(b1-4)GlcNAc(b1-4)GlcNAc
# How it was run: as §1
# [41] = molecular target: Neu5Gc(a2-6)Gal(b1-4)GlcNAc
# How it was run: as §1
binder,measurement,setting,value
B1,glycan array binding signal (z-score),Fuc(a1-2)Gal(b1-3)GlcNAc,-0.384
same,glycan array binding signal (z-score),Fuc(a1-2)Gal(b1-4)Glc,-0.55
same,glycan array binding signal (z-score),Fuc(a1-2)Gal(b1-4)GlcNAc,-0.027
same,glycan array binding signal (z-score),[1],-0.22
same,glycan array binding signal (z-score),[2],0.231
same,glycan array binding signal (z-score),[3],2.74
same,glycan array binding signal (z-score),[4],0.074
same,glycan array binding signal (z-score),[5],0.635
same,glycan array binding signal (z-score),[6],-0.299
same,glycan array binding signal (z-score),[7],-0.541
same,glycan array binding signal (z-score),[8],0.171
same,glycan array binding signal (z-score),[9],-0.116
same,glycan array binding signal (z-score),[10],-0.216
same,glycan array binding signal (z-score),[11],-0.443
same,glycan array binding signal (z-score),[12],0.599
same,glycan array binding signal (z-score),[13],-0.517
same,glycan array binding signal (z-score),Gal(b1-3)GlcNAc(b1-2)Man,-0.631
same,glycan array binding signal (z-score),[14],-0.087
same,glycan array binding signal (z-score),[15],-0.419
same,glycan array binding signal (z-score),Gal3S6S(b1-4)GlcNAc,-0.144
same,glycan array binding signal (z-score),Gal6S(b1-3)GlcNAc,-0.48
same,glycan array binding signal (z-score),Gal6S(b1-4)Glc,-0.246
same,glycan array binding signal (z-score),GalNAc(b1-3)GalNAc,0.09
same,glycan array binding signal (z-score),Glc(b1-4)Glc,2.37
same,glycan array binding signal (z-score),GlcA(b1-3)GlcNAc,0.262
same,glycan array binding signal (z-score),[16],-0.341
same,glycan array binding signal (z-score),[17],-0.411
same,glycan array binding signal (z-score),[18],-0.108
same,glycan array binding signal (z-score),Kdn(a2-3)Gal(b1-3)GlcNAc,-0.464
same,glycan array binding signal (z-score),[19],-0.019
same,glycan array binding signal (z-score),[20],-0.469
same,glycan array binding signal (z-score),[21],0.994
same,glycan array binding signal (z-score),[22],2.77
same,glycan array binding signal (z-score),[23],-0.328
same,glycan array binding signal (z-score),[24],2.38
same,glycan array binding signal (z-score),[25],0.256
same,glycan array binding signal (z-score),[26],1.09
same,glycan array binding signal (z-score),[27],10.7
same,glycan array binding signal (z-score),[28],-0.305
same,glycan array binding signal (z-score),[29],1.96
same,glycan array binding signal (z-score),[30],5.07
same,glycan array binding signal (z-score),[31],1.97
same,glycan array binding signal (z-score),[32],16.3
same,glycan array binding signal (z-score),[33],5.09
same,glycan array binding signal (z-score),[34],0.216
same,glycan array binding signal (z-score),[35],0.025
same,glycan array binding signal (z-score),[36],-0.069
same,glycan array binding signal (z-score),Neu5Ac(a2-8)Neu5Ac,0.538
same,glycan array binding signal (z-score),[37],-0.205
same,glycan array binding signal (z-score),[38],-0.128
same,glycan array binding signal (z-score),[39],-0.358
same,glycan array binding signal (z-score),[40],2.46
same,glycan array binding signal (z-score),[41],-0.336

# Source: the supplement of paper PMC8728848
